The inhibition is the change of the read-out against control, counted positive when it falls.

Calls of active or inactive are those of the source.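 Rule for the calls: active = inhibition above about 23% in any of six single-dose repeats (limit read from the data); inactive = the rest.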

The values that follow come from PubChem BioAssay AID434927 (Sanford-Burnham Center for Chemical Genomics, 2010).

This test concerns the target Intestinal-type alkaline phosphatase (Homo sapiens) (UniProt P09923). The test is described as follows: suppression of intestinal alkaline phosphatase activity – biochemical, luminescence, single concentration, uHTS hits, confirmation (AID 434927).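 Note: plate controls were DMSO wells with enzyme for no effect and wells lacking enzyme for full effect.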 To be noted: purified human IAP, CDP-Star luminescence, 30 min; at 8.3 µM; stronger effect = higher value.

Sequence of Intestinal-type alkaline phosphatase (Homo sapiens) (P09923 whole entry, looked up): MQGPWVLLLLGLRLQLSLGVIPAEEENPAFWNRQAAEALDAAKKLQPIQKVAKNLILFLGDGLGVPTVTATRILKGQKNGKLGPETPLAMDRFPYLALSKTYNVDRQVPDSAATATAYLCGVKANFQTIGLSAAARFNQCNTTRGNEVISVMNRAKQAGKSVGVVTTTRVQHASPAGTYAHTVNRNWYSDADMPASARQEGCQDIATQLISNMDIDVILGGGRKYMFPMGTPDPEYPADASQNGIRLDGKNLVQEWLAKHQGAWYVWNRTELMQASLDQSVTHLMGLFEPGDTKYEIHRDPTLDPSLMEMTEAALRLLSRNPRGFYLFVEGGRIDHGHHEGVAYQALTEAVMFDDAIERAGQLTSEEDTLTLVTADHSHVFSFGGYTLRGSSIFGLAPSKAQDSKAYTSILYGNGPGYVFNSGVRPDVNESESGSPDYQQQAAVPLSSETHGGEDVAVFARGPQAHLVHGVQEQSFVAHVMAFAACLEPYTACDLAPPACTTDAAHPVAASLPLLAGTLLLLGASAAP

As for `COC(=O)Cn1cc(/C=C2\C(=O)NC(=O)N(c3ccccc3)C2=O)c2ccccc21`, the inhibition is 33.9% (active).
